Screening data from PubChem BioAssay.
Shiga toxin inh: blocks Shiga toxin action in Vero cells | Vero cells, Shiga toxin protein synthesis inhibition reporter | inhibition, % at 38.7 µM | hit rate 9.2% among 290,000 | AID 2315; in the data active = inhibition mostly above about 28%, no sharp cut-off; inactive = mostly below about 43%
LmPK inhibitor: inhibitors of Leishmania mexicana pyruvate kinase; hit rate 0.37% among 290,000; Q27686; purified LmPK, Kinase-Glo ATP luminescence, 1 h; Potency, µM (series often up to 57.5 µM), hits mostly inhibitors
Target sequence (Q27686 whole entry, looked up): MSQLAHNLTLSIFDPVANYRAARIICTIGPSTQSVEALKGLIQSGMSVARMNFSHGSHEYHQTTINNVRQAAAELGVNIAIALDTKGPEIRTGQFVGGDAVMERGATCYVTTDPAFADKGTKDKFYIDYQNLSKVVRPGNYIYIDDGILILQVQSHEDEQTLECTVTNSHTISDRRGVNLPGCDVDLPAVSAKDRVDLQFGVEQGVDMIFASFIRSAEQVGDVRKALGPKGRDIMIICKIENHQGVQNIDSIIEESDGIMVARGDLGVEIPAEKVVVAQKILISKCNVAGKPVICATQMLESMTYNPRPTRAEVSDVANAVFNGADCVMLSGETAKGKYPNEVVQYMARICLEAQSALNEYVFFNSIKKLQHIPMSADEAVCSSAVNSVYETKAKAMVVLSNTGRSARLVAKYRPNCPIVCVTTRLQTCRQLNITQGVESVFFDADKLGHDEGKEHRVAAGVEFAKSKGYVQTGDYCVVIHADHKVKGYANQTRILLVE
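qHTS format; LmPK 0.1 nM; substrates PEP 0.5 mM and ADP 0.1 mM. One-hour room-temperature incubation, then coupled luciferase luminescence; 0.5 nM enzyme wells mark activation.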
TbPYK inhibitor: blocks Trypanosoma brucei pyruvate kinase. Q57TT1. AID 624173. TbPYK enzyme, Kinase-Glo Plus ATP luminescence, 45 min. hit rate 0.12% among 410,000. Potency, µM (top dose mostly 76.8 µM), hits mostly inhibitors; also: nearly all actives have a fitted effect of over 50% in size
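Luminescence from Kinase-Glo Plus, added after a 45-minute room-temperature reaction, served as the end-point read-out. The enzyme and substrate were preincubated with compound before ADP (130 uM final) initiated turnover. Concentration-effect curves came from normalized qHTS data.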
CHX counter: counter-screen for Shiga toxin inhibitors: cycloheximide protein synthesis inhibition; cell reporter, cycloheximide protein synthesis inhibition counterscreen; max response, %; hit rate 12% among 300,000; in the data active = max response mostly above about 13%, no sharp cut-off; inactive = mostly below about 14%; also: read at 38.3 µM for the half of the compounds with a filed dose
FBPA Giardia inh: Giardia lamblia aldolase inhibition | A8B2U2 | Potency, µM (series often up to 59.6 µM), hits mostly inhibitors | AID 2451 | purified Giardia FBPA | hit rate 0.71% among 290,000; also: nearly all actives have a fitted effect of over 55% in size
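40 nM FBPA preincubated 10 min at RT with compound (up to 57.5 uM final), then substrate plus GAPDH/TPI/NAD/arsenate coupling and diaphorase/resazurin added. Fluorescence read after 20 min at RT, 525/598 nm.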
Sm TGR inh: blocks Schistosoma mansoni thioredoxin glutathione reductase. AID 485364. purified TGR, DTNB reduction, TNB absorbance 405 nm. Q962Y6. hit rate 3% among 360,000. Potency, µM (series often up to 114 µM), most hits filed as inhibitors; also: nearly all actives have a fitted effect of over 60% in size
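First, TGR (20 nM dispensed) and NADPH were mixed with compound. Second, a 15 min room-temperature incubation followed. Third, further NADPH and then DTNB were added to start the reaction. Finally, TNB absorbance was monitored kinetically.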
Large screens that a line does not name were inactive. This is one part of a sample in which hits are shown more often than they occur. Unless noted, calls follow the shape of the dose curve; as a rule, active = well fitted curve in the direction sought with a large enough effect; inconclusive = small, poorly fitted or top-dose-only effect, or another doubt; inactive = no such curve, though single readings can be large; an effect the other way counts as inactive or inconclusive.

O=C(/C=C/c1ccco1)c1ccc(O)cc1	CHX counter 38, Sm TGR inh 3.5µM (no result: TbPYK inhibitor)
Cc1cc2c(cc1C)NC(c1nc3ccccc3[nH]1)C1=C(CC(C)(C)CC1=O)N2 (stereo not drawn)	none (no result: FBPA Giardia inh)
Cc1c(C(=O)NCCS(=O)(=O)N2CCN(c3ccccc3F)CC2)cccc1[N+](=O)[O-]	none
Cc1ccc(-n2ncc3c(=O)n(Cc4ccccc4C)cnc32)cc1C	none (no result: Shiga toxin inh, LmPK inhibitor, CHX counter, FBPA Giardia inh)
Cc1cc(C(=O)CN2CCC(C)CC2)c(C)n1-c1ccc(F)cc1	Shiga toxin inh 22, CHX counter 32
COc1ccc2oc(C(=O)OCC(=O)Nc3ccc(NC(C)=O)cc3)c(C)c2c1	none (no result: Shiga toxin inh, LmPK inhibitor, CHX counter, FBPA Giardia inh)
COc1ccc2oc(C(=O)OCC(=O)N(C)C3CCS(=O)(=O)C3)c(C)c2c1 (stereo not drawn)	none (no result: Shiga toxin inh, LmPK inhibitor, CHX counter, FBPA Giardia inh)
O=C(/C=C/c1cccs1)c1ccc([N+](=O)[O-])cc1	none
C[C@@H](C(=O)O)c1ccc(N2Cc3ccccc3C2=O)cc1	none (no result: Shiga toxin inh, LmPK inhibitor, TbPYK inhibitor, CHX counter, Sm TGR inh)
Cn1nnnc1SCCCNCc1ccccc1OCc1ccccc1Cl	none (no result: LmPK inhibitor, FBPA Giardia inh)
Cc1noc(C)c1S(=O)(=O)N1CCN(c2ccccc2Cl)CC1	none (no result: Shiga toxin inh, LmPK inhibitor, CHX counter, FBPA Giardia inh)
CC(=O)Oc1ccccc1C(=O)Oc1ccc(/C=N/n2cnnc2)cc1	none
Cn1c(SCC(=O)c2cc(Cl)c(Cl)s2)nnc1-c1ccco1	TbPYK inhibitor inconclusive, Sm TGR inh 25.1µM
COc1ccc(NC(=O)COc2ccc(C)cc2)c([N+](=O)[O-])c1	Shiga toxin inh 86.3, CHX counter 44.0
CN(C)c1ncc2nc(CCc3ccccc3)c(=O)n(C[C@H]3CCCO3)c2n1	none (no result: Shiga toxin inh, LmPK inhibitor, CHX counter, Sm TGR inh)
CCOC(=O)c1cc(-c2ccccc2)n(CCC(=O)O)c1C	none
Cc1ccc(C2C3C(=O)N(c4ccc(C)cc4)C(=O)C3N3CCCN23)cc1 (stereo not drawn)	none
CCCCCC(=O)N1C[C@@H](n2cc(COC(=O)c3ccccc3)nn2)[C@H](O)C[C@@H]1c1ccc(Cl)cc1	none (no result: Shiga toxin inh, LmPK inhibitor, CHX counter, FBPA Giardia inh, Sm TGR inh)
Cc1ccc(-c2nc3cc(N)ccc3o2)cc1	Shiga toxin inh 68, LmPK inhibitor inconclusive, CHX counter 25
O=C(Nc1nnc(CCN2CCCCC2)s1)c1ccccc1	CHX counter 33
C=CCNc1nc(C2(C)CC3(CC(C)(C)OC3=O)C(=O)O2)cs1 (stereo not drawn)	Sm TGR inh 50.1µM
Cc1nnc(NC(=O)CSc2ncc(-c3ccccc3)[nH]2)s1	Shiga toxin inh 31
Cc1ccc(C)n1-c1nnc(N2CCCC(C(=O)NCc3cccc(Cl)c3)C2)s1 (stereo not drawn)	none (no result: Shiga toxin inh, LmPK inhibitor, CHX counter, FBPA Giardia inh)
COc1ccc(CCNC(=O)C2COc3ccccc3C2)cc1OC (stereo not drawn)	none (no result: Shiga toxin inh, LmPK inhibitor, CHX counter, FBPA Giardia inh)
C#CCOCCOCCOCCNc1nc(N2CCN(C(=O)[C@H](CCC(=O)O)n3cc(C(N)Cc4ccc(O)cc4)nn3)CC2)nc(N2CCN(C(=O)[C@H](CCC(=O)O)n3cc(C(N)CC(C)C)nn3)CC2)n1 (stereo partly drawn)	Sm TGR inh 35µM
Cc1cc(C(=O)CN2CCCCC2)c(C)n1-c1ccc(F)cc1	Shiga toxin inh 56, CHX counter 37
O=C(Nc1nnc(Cc2ccccc2)s1)c1cccs1	CHX counter 25
O=C(Nc1ccccc1Cl)c1ccc2nccnc2c1	Shiga toxin inh 66.8, CHX counter 24.9
COc1ccccc1-n1cc(-c2ccc(Br)cc2)[nH]c1=S	CHX counter 17
Cc1ccc(-n2nc(-c3ccc(OC(F)(F)F)cc3)cc2N)cc1C	CHX counter 15
O=C(COc1ccc(Br)cc1Br)NC1CCCC1	Shiga toxin inh 109, CHX counter 43
Cc1noc(C)c1-c1ccc(C(=O)NCCc2ccccc2)c2occc12	none (no result: Shiga toxin inh, LmPK inhibitor, CHX counter, FBPA Giardia inh, Sm TGR inh)
COc1ccc(NC(=O)CSc2nc3ccsc3c(=O)n2CCC(=O)O)c(OC)c1	none
COc1ccccc1N1CCN(/N=C/c2cc(OC)c(OC(C)=O)c(OC)c2)CC1	none (no result: Shiga toxin inh)
CCn1c(SCC(O)c2ccccc2)nnc1-c1ccccc1 (stereo not drawn)	Shiga toxin inh 28, CHX counter 39
Cc1ccc(C)c(C(=O)CSc2nnnn2C(C)C)c1	Shiga toxin inh 54, CHX counter 62
C/C(=C\C(=O)Nc1cc(C)on1)c1ccccc1	Shiga toxin inh 57, CHX counter 37
COC(=O)[C@@H]1C[C@@H]2CC[C@@H](O)C[C@@H]2N1Cc1ccc(N2CCOCC2)cc1	none (no result: Shiga toxin inh, LmPK inhibitor, TbPYK inhibitor, CHX counter, Sm TGR inh)
S=C(NCc1ccco1)Nc1cc(Cl)c(Cl)cc1Cl	none
CCCCC(=O)Nc1ncc(Br)s1	CHX counter 11
CC(=O)Nc1ccc(S(=O)(=O)N2CCN(c3cc(C(F)(F)F)ccn3)CC2)cc1	none
O=C(CSc1nnnn1C1CCCCC1)NCCc1ccccc1	Shiga toxin inh 42.4, CHX counter 62.3
